{"source": "PubChem BioAssay (NCATS)", "note": "Several values for one entry are separate records, joined by “and”; a condition that tells them apart may be missing. Identical values can stand only once. Results filed as inconclusive are left out. Activity calls are given as the source filed them. The call rests on the fitted dose curve; in most records, active means well fitted curve in the direction sought with a large enough effect; inconclusive means small, poorly fitted or top-dose-only effect, or another doubt; inactive means no such curve, though single readings can be large; an effect the other way counts as inactive or inconclusive."}
{"experiment": "Cellular Toxicity (caspase-3) Hek293 (AID 664);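 further: cells exposed to compound for 16 h at 37 °C before readout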", "conditions": "HEK293 caspase-3 activation, DMSO = 0%, 100 µM tamoxifen = 100%; at 92.2 µM (top of the series)", "outline": "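Luminescent Caspase-Glo 3/7 readout (aminoluciferin release) in HEK293 cells after 16 h compound treatment, 37 °C. Normalization: DMSO = basal, 100 uM tamoxifen = 100% stimulation. Concentration-response fitted with standard Hill equation for AC50.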"}
{"smiles": "Oc1ccccc1O", "caspase-3 activation": "7.91% (inactive)"}
{"smiles": "Nc1nc2ccc([N+](=O)[O-])cc2s1", "caspase-3 activation": "-4.39% (inactive)"}
{"smiles": "O=c1cc(-c2ccccc2)oc2ccccc12", "caspase-3 activation": "-5.01% (inactive)"}
{"smiles": "O=C1CN(/N=C/c2ccc([N+](=O)[O-])o2)C(=O)N1", "caspase-3 activation": "-0.37% (inactive)"}
{"smiles": "O=C(O)/C=C\\C(=O)O", "caspase-3 activation": "-1.35% (inactive)"}
{"smiles": "Nc1ccc([N+](=O)[O-])cc1O", "caspase-3 activation": "-2.49% (inactive)"}
{"smiles": "CC(C)NCC(O)COc1cccc2ccccc12", "note": "(stereo unspecified)", "caspase-3 activation": "0.268% (inactive)"}
{"smiles": "Nc1ccc(O)c([N+](=O)[O-])c1", "caspase-3 activation": "0.408% (inactive)"}
{"smiles": "CN(C)c1ccc(C(=C2C=CC(=[N+](C)C)C=C2)c2ccccc2)cc1", "caspase-3 activation": "-9.3% (active)"}
{"smiles": "CCCOC(=O)c1ccc(O)cc1", "caspase-3 activation": "0.939% (inactive) and -1.18% (inactive)"}
{"smiles": "CN1CCC[C@H]1c1cccnc1", "caspase-3 activation": "1.08% (inactive)"}
{"smiles": "C#C[C@]1(O)CC[C@H]2[C@@H]3CCc4cc(O)ccc4[C@H]3CC[C@@]21C", "caspase-3 activation": "-0.747% (inactive)"}
{"smiles": "c1cnc2c(c1)ccc1cccnc12", "caspase-3 activation": "-4.62% (inactive)"}
{"smiles": "O=C(O)c1cc(O)c(O)c(O)c1", "caspase-3 activation": "-9.64% (inactive)"}
{"smiles": "c1ccc2sc(SSc3nc4ccccc4s3)nc2c1", "caspase-3 activation": "2.01% (inactive)"}
{"smiles": "NCCO", "caspase-3 activation": "-4.95% (inactive)"}
{"smiles": "CCCCCCCCCCCCCCCCCC(=O)O", "caspase-3 activation": "0.144% (inactive)"}
{"smiles": "N=C1N=C(N)c2cc3ccccc3cc21", "caspase-3 activation": "9.9% (inactive)"}
{"smiles": "CC1(C)S[C@@H]2[C@H](NC(=O)[C@H](N)c3ccccc3)C(=O)N2[C@H]1C(=O)O", "caspase-3 activation": "-0.638% (inactive)"}
{"smiles": "Nc1ccc(O)c(C(=O)O)c1", "caspase-3 activation": "0.369% (inactive)"}
{"smiles": "CN(C)c1ccc(N=NS(=O)(=O)O)cc1", "caspase-3 activation": "-1.18% (inactive)"}
{"smiles": "CN(C)CCC(c1ccc(Cl)cc1)c1ccccn1", "note": "(stereo unspecified)", "caspase-3 activation": "1.34% (inactive)"}
{"smiles": "COc1cc(/C=C/C(=O)CC(=O)/C=C/c2ccc(O)c(OC)c2)ccc1O", "caspase-3 activation": "27.4% (inactive)"}
{"smiles": "S=c1[nH]c2ccccc2s1", "caspase-3 activation": "1.33% (inactive)"}
{"smiles": "COc1cc(CNC(=O)CCCC/C=C/C(C)C)ccc1O", "caspase-3 activation": "0.218% (inactive)"}
{"experiment": "Cellular Toxicity (caspase-3) NIH 3T3 (AID 666);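 further: caspase signal read after 16 h compound exposure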; further: potency means the concentration at half of the fitted maximal effect", "conditions": "NIH 3T3 caspase-3 activation, apoptosis/toxicity; series mostly up to 92.2 µM; caspase-3 activation: at the top concentration", "outline": "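NIH 3T3, 1000 cells/well, 5 hr settle then 16 hr compound at 37°C; Caspase-Glo 3/7, 20 min RT, luminescence. DMSO = basal, 100 uM tamoxifen = 100%. Hill-equation AC50, qHTS.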"}
{"smiles": "Nc1nc2ccc([N+](=O)[O-])cc2s1", "caspase-3 activation": "-19.7% (inactive)"}
{"smiles": "O=c1cc(-c2ccccc2)oc2ccccc12", "caspase-3 activation": "-15.9% (inactive)"}
{"smiles": "O=C1CN(/N=C/c2ccc([N+](=O)[O-])o2)C(=O)N1", "caspase-3 activation": "-3.03% (inactive)"}
{"smiles": "O=C(O)/C=C\\C(=O)O", "caspase-3 activation": "-0.839% (inactive)"}
{"smiles": "Nc1ccc([N+](=O)[O-])cc1O", "caspase-3 activation": "-2.76% (inactive)"}
{"smiles": "CC(C)NCC(O)COc1cccc2ccccc12", "note": "(stereo unspecified)", "caspase-3 activation": "3.26% (inactive)"}
{"smiles": "Nc1ccc(O)c([N+](=O)[O-])c1", "caspase-3 activation": "-1.24% (inactive)"}
{"smiles": "CN(C)c1ccc(C(=C2C=CC(=[N+](C)C)C=C2)c2ccccc2)cc1", "Potency": "1000 nM (active)"}
{"smiles": "CCCOC(=O)c1ccc(O)cc1", "Potency": "inactive"}
{"smiles": "CN1CCC[C@H]1c1cccnc1", "caspase-3 activation": "1.53% (inactive)"}
{"smiles": "C#C[C@]1(O)CC[C@H]2[C@@H]3CCc4cc(O)ccc4[C@H]3CC[C@@]21C", "caspase-3 activation": "0.497% (inactive)"}
{"smiles": "c1cnc2c(c1)ccc1cccnc12", "caspase-3 activation": "-6.86% (inactive)"}
{"smiles": "O=C(O)c1cc(O)c(O)c(O)c1", "caspase-3 activation": "-18.8% (inactive)"}
{"smiles": "c1ccc2sc(SSc3nc4ccccc4s3)nc2c1", "caspase-3 activation": "2.61% (inactive)"}
{"smiles": "NCCO", "caspase-3 activation": "-1.12% (inactive)"}
{"smiles": "CCCCCCCCCCCCCCCCCC(=O)O", "caspase-3 activation": "3.01% (inactive)"}
{"smiles": "CC1(C)S[C@@H]2[C@H](NC(=O)[C@H](N)c3ccccc3)C(=O)N2[C@H]1C(=O)O", "caspase-3 activation": "-3.88% (inactive)"}
{"smiles": "Nc1ccc(O)c(C(=O)O)c1", "caspase-3 activation": "-18.5% (inactive)"}
{"smiles": "CN(C)c1ccc(N=NS(=O)(=O)O)cc1", "caspase-3 activation": "-11% (inactive)"}
{"smiles": "CN(C)CCC(c1ccc(Cl)cc1)c1ccccn1", "note": "(stereo unspecified)", "caspase-3 activation": "-4.21% (inactive)"}
{"smiles": "S=c1[nH]c2ccccc2s1", "caspase-3 activation": "-10.9% (inactive)"}
{"smiles": "COc1cc(CNC(=O)CCCC/C=C/C(C)C)ccc1O", "caspase-3 activation": "-1.9% (inactive)"}
{"experiment": "Cellular Toxicity (caspase-3) Renal Proximal Tubule (AID 667);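 further: cells exposed to compound for 16 hours at 37 °C before detection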; further: potency means the concentration at half of the fitted maximal effect;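 on caspase-3 activation: 0% = DMSO basal and 100% = 10 µM staurosporine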", "conditions": "renal proximal tubule cells, primary cells freshly taken from rat; Potency: caspase-3 activation; series mostly up to 91.7 µM; caspase-3 activation: at the top concentration", "outline": "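Primary rat proximal tubule cells, 1000/well, 5 h plating at 37 °C, then compound 16 h at 37 °C. Caspase-Glo 3/7 reagent, 1 h RT, luminescence. Normalized to DMSO (basal) and 10 uM staurosporine (100%); Hill-fit AC50.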"}
{"smiles": "Oc1ccccc1O", "caspase-3 activation": "3.79% (inactive)"}
{"smiles": "Nc1nc2ccc([N+](=O)[O-])cc2s1", "caspase-3 activation": "-13.3% (inactive)"}
{"smiles": "O=c1cc(-c2ccccc2)oc2ccccc12", "caspase-3 activation": "-11.8% (inactive)"}
{"smiles": "O=C1CN(/N=C/c2ccc([N+](=O)[O-])o2)C(=O)N1", "caspase-3 activation": "-9.41% (inactive)"}
{"smiles": "O=C(O)/C=C\\C(=O)O", "caspase-3 activation": "-2.99% (inactive)"}
{"smiles": "Nc1ccc([N+](=O)[O-])cc1O", "caspase-3 activation": "5.16% (inactive)"}
{"smiles": "CC(C)NCC(O)COc1cccc2ccccc12", "note": "(stereo unspecified)", "caspase-3 activation": "-0.945% (inactive)"}
{"smiles": "Nc1ccc(O)c([N+](=O)[O-])c1", "caspase-3 activation": "-10% (inactive)"}
{"smiles": "CN(C)c1ccc(C(=C2C=CC(=[N+](C)C)C=C2)c2ccccc2)cc1", "Potency": "794 nM (active)"}
{"smiles": "CCCOC(=O)c1ccc(O)cc1", "Potency": "inactive"}
{"smiles": "CN1CCC[C@H]1c1cccnc1", "caspase-3 activation": "-7.18% (inactive)"}
{"smiles": "C#C[C@]1(O)CC[C@H]2[C@@H]3CCc4cc(O)ccc4[C@H]3CC[C@@]21C", "caspase-3 activation": "0.764% (inactive)"}
{"smiles": "c1cnc2c(c1)ccc1cccnc12", "caspase-3 activation": "-5.14% (inactive)"}
{"smiles": "O=C(O)c1cc(O)c(O)c(O)c1", "caspase-3 activation": "-11.6% (inactive)"}
{"smiles": "c1ccc2sc(SSc3nc4ccccc4s3)nc2c1", "caspase-3 activation": "0.743% (inactive)"}
{"smiles": "NCCO", "caspase-3 activation": "-2.25% (inactive)"}
{"smiles": "CCCCCCCCCCCCCCCCCC(=O)O", "caspase-3 activation": "3.77% (inactive)"}
{"smiles": "N=C1N=C(N)c2cc3ccccc3cc21", "caspase-3 activation": "13.1% (inactive)"}
{"smiles": "CC1(C)S[C@@H]2[C@H](NC(=O)[C@H](N)c3ccccc3)C(=O)N2[C@H]1C(=O)O", "caspase-3 activation": "-1.07% (inactive)"}
{"smiles": "Nc1ccc(O)c(C(=O)O)c1", "caspase-3 activation": "-18.5% (inactive)"}
{"smiles": "CN(C)c1ccc(N=NS(=O)(=O)O)cc1", "caspase-3 activation": "-17.9% (inactive)"}
{"smiles": "CN(C)CCC(c1ccc(Cl)cc1)c1ccccn1", "note": "(stereo unspecified)", "caspase-3 activation": "4.74% (inactive)"}
{"smiles": "S=c1[nH]c2ccccc2s1", "caspase-3 activation": "0.104% (inactive)"}
{"smiles": "COc1cc(CNC(=O)CCCC/C=C/C(C)C)ccc1O", "caspase-3 activation": "-7.85% (inactive)"}
